# In PubChem BioAssay (NCI):
# This is part of a sample that, as a whole, favours compounds with a hit. Of some 83,000 tested, about 20% had one in any assay.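 The test compound was applied at a single concentration to cells in 96-well plates for 48 hours, and percent growth was recorded.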 Values without a mark were called inactive. Calls of active or inactive are those of the source. The calls were made as follows: active = growth percent below 10; inactive = the rest.
# Tested on: HL-60(TB) leukemia
# Test: NCI-60 one-dose screen, 48 h (100 = growth as untreated, 0 = no growth, -100 = all killed)
# Conditions: 10 µM unless noted
row,SMILES,growth
1,CCN(CC)CCOC(=O)c1cc(OCc2ccccc2)c(OCc2ccccc2)c(OCc2ccccc2)c1,59.6%
2,COc1ccc(C/C(C)=C(\c2ccc(Cl)cc2)c2ccc(OCCN3CCCCC3)cc2)cc1,91.8%
3,CN(Cc1cccc(C(F)(F)F)c1)C(=O)[C@@H](CC(=O)N1CCC(N2CCCCC2)CC1)N1C(=O)[C@@H](N2C(=O)OC[C@@H]2c2ccccc2)[C@H]1/C=C/c1ccccc1,70.1%
4,C=CCN1CCCC1=O,47.1%
5,Cc1nc2sc(C(=O)Nc3ccc(Br)cc3)c(N)c2cc1C(O)c1ccccc1 (configuration not stated),22.4%
6,O=C(/C=C/c1ccc(Cl)cc1)c1ccc(-n2cc(CN3CCN(c4cc5c(cc4F)c(=O)c(C(=O)O)cn5C4CC4)CC3)nn2)cc1,99%
7,Oc1c(CN2CCC(N3CCOCC3)CC2)cc(Cc2cc(CN3CCC(N4CCOCC4)CC3)c(O)c3ncccc23)c2cccnc12,-5.88% (active)
8,CCN(CC)c1ccc(/C=C\c2cc(C)c3cc(C)ccc3n2)cc1,21.5%
9,Cc1ccc(-c2c3c(N)nc(-c4cccnc4)nc3nc3c2c(C)nn3-c2ccccc2)cc1,95.6%
10,CC1=CC[C@@H]2CC[C@]3(C)[C@H](CC[C@@H]4[C@@]5(C)CCCNC(C)(C)[C@@H]5CC[C@]43C)[C@H]2[C@@H]1C,21.7%
11,CN1CCN(c2ccc(NC3=CC(=O)c4ncncc4C3=O)cc2)CC1,-32.1% (active)
12,COc1ccc(C(=O)/C=C/c2cc(C(=O)c3cc(OC)c(OC)c(OC)c3)ccc2OC)cc1,75.3%
13,COc1ccc(C(=O)/C=C/c2cc3c(c(OC)c2)OCC(=O)N3)cc1,6.81% (active)
14,O=C(/C=C/c1cc([N+](=O)[O-])ccc1Cl)c1ccccc1,61.7%
15,Nc1nc(Nc2ccccc2)c2ncn(Cc3cc4c(cc3Br)OCO4)c2n1,-11.7% (active)
16,O=C(O)CCCCSCCCCC(=O)O,97.8%
17,Nc1nc(=O)n([C@H]2CC=C(CO)O2)cc1F,88%
18,CC(=O)C1CCC2C3CC(F)C4=CC(=O)CCC4(C)C3C(O)CC12C (configuration not stated),94.2%
19,CC(C)CNc1nc(N=[N+]=[N-])nc(NCC(C)C)n1,48.9% [100 µM]

row,SMILES,growth
1,NC(=O)c1cc(Br)ccc1NC(=O)/C=C/c1ccccc1,-22.9% (active)
2,COc1cc(-c2cccc([N+](=O)[O-])c2)c(-c2nc(-c3ccccc3)c(-c3ccccc3)n2C2CC2)cc1OC,9.63% (active)
3,COC12CC(=O)C(C(C)=O)=C(O)C1(C)c1c(O)c(C)c(O)c(C(C)=O)c1O2 (configuration not stated),61.7%
4,Cc1nc2cc(Nc3nc(NCCN)nc(Nc4ccc(F)cc4)n3)ccc2n1Cc1ccccc1,-21.5% (active)
5,C=C(Cl)C(=NC(C)(C)C)Nc1ccccc1C,43.3%
6,CCN(CC)CCSCCN(CC)CC,100%
7,S=C(Nc1ccccc1)N1CCCCC1,93.5%
8,CN(Cc1ccccc1)c1nc(Cl)c(C2CC(c3ccccc3)=NN2c2ccccc2)s1 (configuration not stated),100%
9,O=C(NCc1cn(Cc2cccc(Oc3ccccc3)c2)nn1)c1cccnc1NCc1ccc(Cl)cc1,3.88% (active)
10,COc1ccc(Nc2ccc3ccccc3c2)cc1,91.3%
11,NC(=O)NCCO,109%
12,COC(=O)c1ccc(NC(=O)c2ccc(-c3cccc([N+](=O)[O-])c3)o2)cc1,101%
13,Cc1ccc(NC(=O)c2ccccc2Cl)cc1,86.1%
14,COc1cc(/C=C/C(=O)c2nc3cc(F)ccc3nc2C)cc(OC)c1OC,-45.6% (active)
15,COc1ccc(C(=O)N=Nc2c(O)n(C)c3ccccc23)cc1,99.4%
16,Cc1nc(N)nc(SCc2ccccc2)c1Br,53.2%
17,CO[C@H](C(=O)[C@@H](O)[C@@H](C)O)[C@@H]1Cc2cc3cc(O[C@H]4C[C@@H](O[C@H]5C[C@@H](O)[C@H](O)C(C)O5)[C@H](O)C(C)O4)c(C)c(O)c3c(O)c2C(=O)[C@H]1O[C@H]1C[C@@H](O[C@H]2C[C@@H](O[C@H]3C[C@@H](OC)[C@H](O)C(C)O3)[C@@H](O)C(C)O2)C(O)(O)C(C)O1 (some centres not stated),26.8%
18,CCOC(=O)c1nnn(-c2ccccc2)c1C1=CN(C)CCC1,84.4%
